# About 83,000 compounds went through this panel and 20% of them were active in at least one assay; those are over-represented in the sample as a whole.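 Method: cells in 96-well plates; compound added at one concentration; 48 h incubation; percent growth measured; values under 10 scored active.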 Values without a mark were called inactive. Calls of active or inactive are those of the source.
# Columns and labels:
# Test in all cases: NCI-60 one-dose screen, 48 h (100 = growth as untreated, 0 = no growth, -100 = all killed)
# Conditions in all cases: 10 µM unless noted
# NCI-H23 lung = test system: NCI-H23 lung
# NCI-H226 lung = test system: NCI-H226 lung
# NCI-H322M lung = test system: NCI-H322M lung
# HOP-62 NSCLC = test system: HOP-62 NSCLC
# NCI-H460 lung = test system: NCI-H460 lung
# HOP-92 NSCLC = test system: HOP-92 NSCLC
# NCI-H522 lung = test system: NCI-H522 lung
# A549/ATCC NSCLC = test system: A549/ATCC NSCLC
# 786-0 renal = test system: 786-0 renal
# COLO 205 colon = test system: COLO 205 colon
# DU-145 prostate = test system: DU-145 prostate
# K-562 leukemia = test system: K-562 leukemia
# MALME-3M melanoma = test system: MALME-3M melanoma
# MDA-MB-231 breast = test system: MDA-MB-231 breast
# RXF 393 renal = test system: RXF 393 renal
# SF-268 CNS = test system: SF-268 CNS
# SF-295 CNS = test system: SF-295 CNS
# SF-539 CNS = test system: SF-539 CNS
# UACC-257 melanoma = test system: UACC-257 melanoma
# M14 melanoma = test system: M14 melanoma
SMILES,growth (NCI-H23 lung),growth (NCI-H226 lung) [%],growth (NCI-H322M lung),growth (HOP-62 NSCLC),growth (NCI-H460 lung),growth (HOP-92 NSCLC),growth (NCI-H522 lung),growth (A549/ATCC NSCLC),growth (786-0 renal),growth (COLO 205 colon),growth (DU-145 prostate),growth (K-562 leukemia),growth (MALME-3M melanoma),growth (MDA-MB-231 breast),growth (RXF 393 renal),growth (SF-268 CNS),growth (SF-295 CNS) [%],growth (SF-539 CNS),growth (UACC-257 melanoma),growth (M14 melanoma)
C=C1c2nc3ccccc3n2C=C(c2ccc(Cl)cc2)N1Cc1ccccc1,73.4%,76.9,96%,106%,88.2%,73.6%,66.3%,70.6%,89.5%,105%,103%,59.1%,94.5%,85.4%,65.7%,90.3%,89.8,96.4%,75.4%,85.2%
COC(=O)C(Sc1ccc(Cl)cc1)C1SC(=S)N(Cc2ccccc2)C1=O (stereo not given),97.3%,116,105%,95.1%,107%,104%,96.7%,98.2%,103%,117%,102%,44%,98.9%,98.9%,106%,87.7%,75.6,109%,92.2%,100%
COc1cccc(CC(C)=C(c2ccc(OCCN(C)C)cc2)c2ccc(OCCN(C)C)cc2)c1,70%,31.3,1.04% (active),3.07% (active),-64.9% (active),10.2%,-39.8% (active),-21.7% (active),-91% (active),-70.5% (active),22.1%,-61.4% (active),-93% (active),-75.4% (active),-62.6% (active),-32.9% (active),22.8,-93.1% (active),-74.5% (active),-80.5% (active)
Cc1nc2ncccc2nc1Nc1ccc(S(=O)(=O)Nc2ccccn2)cc1,90.6%,94.5,96.1%,97%,106%,54.3%,81.6%,101%,94.9%,98.5%,105%,106%,107%,89.1%,109%,98.4%,104,97.5%,107%,97.5%
Cc1cc(N)n(S(=O)(=O)c2oc(-c3ccccc3)nc2C#N)n1,90.3%,89.6,98.4%,95%,106%,91.5%,24.4%,95.3%,90.1%,-34% (active),103%,7.1% (active),-49% (active),94.1%,92.3%,103%,101,108%,101%,84.5%
COc1ccc(-c2cn(-c3cccc(C(=O)/C=C/c4cc(OC)c(OC)c(OC)c4)c3)c(=O)[nH]2)cc1OC,93.9%,87.9,95.5%,93%,91%,61.2%,74.4%,89.5%,80.2%,90.9%,98.6%,50.7%,86%,72.1%,65.8%,65.8%,96.5,76.5%,80.1%,80.1%
CCCCCCN1CSC(=S)N(CCCCCC)C1,83.6%,92.3,115%,104%,100%,81.5%,101%,101%,99.4%,106%,113%,110%,95.2%,97.4%,106%,104%,98.2,102%,104%,96.5%
Cn1ncc2c(Sc3ccc(Cl)cc3)ncnc21,93.6%,108,86.5%,111%,92.9%,25.8%,21.4%,93.1%,98.8%,90.8%,83%,78.1%,69.9%,98.6%,117%,57.8%,96.8,92.2%,103%,103%
CCCCCCCCCCCC(=O)NCCC[N+](C)(C)CC(=O)[O-],93.2%,93.8,96.6%,97.3%,104%,79.1%,80%,105%,93.5%,88.7%,101%,83.3%,108%,90.5%,77.2%,85.5%,101,94.3%,98.3%,98.6%
CN(CCCCN(C[C@H]1Cc2ncccc2CN1)[C@H]1CCCc2cccnc21)C1CCC(F)(F)CC1,107%,78.4,95.5%,68.2%,99.5%,70.5%,89.6%,84%,82.5%,87.8%,97.9%,72.3%,153%,65.7%,89.9%,87.8%,96.5,99.2%,89.2%,101%
CCN(CC)CCOc1ccc(/C(=C(/C)c2ccccc2)c2ccc(OC(C)=O)cc2)cc1,95.7%,105,100%,106%,107%,81%,102%,117%,98.6%,113%,105%,87.2%,99.1%,108%,100%,93.2%,103,101%,120%,98.3%
COc1cccc(/C=C2\Oc3cc(OCCCN4CCCC4)ccc3C2=O)c1,88%,95.4,88.2%,98.1%,78.4%,74.1%,92.2%,91%,74.4%,86.7%,94.7%,-35.5% (active),98.9%,76.7%,81%,88.3%,91.1,76.1%,102%,65.9%
COc1ccc(/C=N\NC(=O)CN2CCN(c3cc4c(cc3F)c(=O)c(C(=O)N/N=C/c3ccc(OC)c(OC)c3)cn4C3CC3)CC2)cc1OC,-32% (active),52.1,11.1%,9.47% (active),3.65% (active),-2.77% (active),7.49% (active),48.6%,45.4%,7.74% (active),4.82% (active),13.3%,-71.9% (active),-22.9% (active),61.1%,-10.9% (active),66.2,-21.8% (active),11.4%,20.3%
Cn1cnc2c(N3CCN(C(=O)OCc4ccc5c(Cl)cc(Cl)c(O)c5n4)CC3)nc(Cl)nc21,86.4%,72.9,70.2%,53.7%,27.6%,70.7%,80.3%,51.2%,92.1%,109%,61.1%,44.9%,85.2%,83%,74.4%,59.5%,38.7,82.7%,89.6%,66.1%
Cc1cc(C2(c3cc(C)c(O)cc3C)OS(=O)(=O)c3ccccc32)c(C)cc1O,106%,106,101%,92.2%,108%,81.7%,92.2%,97.2%,109%,111%,119%,102%,122%,100%,114%,103%,107,105%,87.7%,108%

# — PubChem BioAssay (NCI)
